{"source": "PubChem BioAssay AID2472", "about": "(National Center for Advancing Translational Sciences (NCATS), 2010)", "note": "Among all 290,000 compounds or so, about 2,000 (0.69%) were called active. The sample holds actives, similar compounds and a random draw of the others, so the mix is not that of the screen. A number with no mark means an inactive call. No stated cut-off is given here; in the data, active means activity change below about -30%; inactive means the rest, inconclusive results apart. On the % scale 0 is the no-effect control and ±100 the full control effect."}
{"experiment": "qHTS Assay for Inhibitors of Fructose-1,6-bisphosphate Aldolase from Giardia Lamblia: Coupling assay counterscreen", "conditions": "coupling enzyme system counterscreen, AmpLite Red fluorescence; at 58.2 µM (top of the series)", "how_it_was_run": "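Coupling enzymes only (glyceraldehyde-3-phosphate) + compound, at 57.5 uM final, 10 min RT; add substrate/coupling/AmpLite Red mix, 20 min RT; fluorescence ex 525/em 598 nm. Actives flag coupling-system interference.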"}
{"smiles": "CCOc1cc(-c2cc(-c3ccc(NC(C)=O)cc3)nc(N)c2C#N)ccc1O", "activity change, negative = inhibition": "-0.764%"}
{"smiles": "COC(=O)CCCC1=CC2=CC(=O)C(C)(OC(=O)c3cccs3)C(=O)C2=CN1c1ccc(CO)cc1", "note": "(configuration not stated)", "activity change, negative = inhibition": "1.62%"}
{"smiles": "COCc1cc(C)n(CC(=O)NCC2CCCO2)c(=O)c1C#N", "note": "(configuration not stated)", "activity change, negative = inhibition": "0.717%"}
{"smiles": "CCOC(=O)c1cc2n(c1N)-c1ccccc1C2=O", "activity change, negative = inhibition": "-30.6% (active)"}
{"smiles": "NNC(=O)c1oc2nc(-c3ccccc3)cc(-c3ccco3)c2c1N", "activity change, negative = inhibition": "-5.04%"}
{"smiles": "O=C(CN1CCOCC1)N/N=C/c1ccc(-c2ccc(Br)cc2)o1", "activity change, negative = inhibition": "-3.01%"}
{"smiles": "COc1cc2c(C(=O)N3CCN(C)CC3)c(CSc3ccccc3)n(C)c2cc1Br", "activity change, negative = inhibition": "1.25%"}
{"smiles": "CCc1ccccc1NC(=O)CN(C)C(=O)COc1ccc(C)nc1[N+](=O)[O-]", "activity change, negative = inhibition": "-2.08%"}
{"smiles": "CN(NS(=O)(=O)c1cccs1)c1ncc(C(F)(F)F)cc1Cl", "activity change, negative = inhibition": "1.61%"}
{"smiles": "CSC(=S)N/N=C/c1c[nH]c2ccccc12", "activity change, negative = inhibition": "-0.216%"}
{"smiles": "C/C(=N\\NC(=O)CNc1cccc2ccccc12)c1ccc(Br)s1", "activity change, negative = inhibition": "-0.7%"}
{"smiles": "CCOC(=O)C1=NO[C@@]2(C=C(Br)C(=O)[C@H]3O[C@H]32)C1", "activity change, negative = inhibition": "1.71%"}
{"smiles": "Cn1cc(-c2nc3cnc(N4CCNCC4)nc3n(CCc3ccccc3)c2=O)c2ccccc21", "activity change, negative = inhibition": "-0.191%"}
{"smiles": "c1coc(-c2nc3nc4ccccc4n3nc2-c2ccco2)c1", "activity change, negative = inhibition": "-45.8% (active)"}
{"smiles": "O=C1C2C(c3ccccc3)CC=CC2C(c2ccoc2)N1Cc1ccccc1", "note": "(configuration not stated)", "activity change, negative = inhibition": "8.25%"}
{"smiles": "Cc1coc2c(O)cc3c(c12)OC1(N2CCCCC2)C(=O)NCCCC31", "note": "(configuration not stated)", "activity change, negative = inhibition": "-43.7% (active)"}
{"smiles": "Cc1[nH][nH]c(=O)c1C(c1ccc2c(c1)OCO2)c1c(C)[nH][nH]c1=O", "activity change, negative = inhibition": "-3.39%"}
{"smiles": "COc1ccccc1S(=O)(=O)c1c(C)cc(C)[nH]c1=O", "activity change, negative = inhibition": "0.55%"}
{"smiles": "COC(=O)C/C=C/[C@@H](C)[C@H](NC(=O)OCC(Cl)(Cl)Cl)c1ccccc1", "activity change, negative = inhibition": "-1.95%"}
{"smiles": "O=C(CN1C(=O)COc2ccccc21)NCCN1CCc2ccccc2C1", "activity change, negative = inhibition": "-31.2% (active)"}
{"smiles": "O=S(=O)(Nc1ccc2cn[nH]c2c1)c1ccccc1", "activity change, negative = inhibition": "-8.07%"}
{"smiles": "O=C(N/N=C/c1cccc(OC(=O)c2ccc([N+](=O)[O-])cc2)c1)c1cccnc1", "activity change, negative = inhibition": "0.693%"}
{"smiles": "CC(=O)OCC(NC(=O)C(Cc1ccccc1)NC(=O)OC(C)(C)C)C1OC(n2ccc(=O)[nH]c2=O)C(OC(C)=O)C1OC(C)=O", "note": "(configuration not stated)", "activity change, negative = inhibition": "0.391%"}
{"smiles": "CCCC(=O)N1CCC(CCC(=O)NC2CC2)CC1", "activity change, negative = inhibition": "0.0768%"}
{"smiles": "C=CC1=C2C=C(C3CC3)N(CC(C)C)C=C2C(=O)C(C)(OC(=O)c2ccco2)C1=O", "note": "(configuration not stated)", "activity change, negative = inhibition": "-42.6% (active)"}
{"smiles": "CC1(C)Cc2ccccc2-c2[nH]c(=S)[nH]c(=O)c21", "activity change, negative = inhibition": "2.14%"}
{"smiles": "COc1ccc(C=Nc2cccc3ncccc23)cc1", "activity change, negative = inhibition": "-34.4% (active)"}
{"smiles": "CN(C)c1ccc(-c2nc(NCCN3CCOCC3)c3ccccc3n2)cc1", "activity change, negative = inhibition": "-0.456%"}
{"smiles": "CC(C)(C)c1ccc(SCCc2ccncc2)cc1", "activity change, negative = inhibition": "1.38%"}
{"smiles": "CCN(CC)c1ccc2oc(=O)c(C)nc2c1", "activity change, negative = inhibition": "-46.3% (active)"}
{"smiles": "NS(=O)(=O)c1cccc(NC(=O)CC23CC4CC(CC(Br)(C4)C2)C3)c1", "activity change, negative = inhibition": "-0.295%"}
{"smiles": "COc1ccc2c(c1)C=CC1(O2)N(CCO)c2ccccc2C1(C)C", "note": "(configuration not stated)", "activity change, negative = inhibition": "-47.2% (active)"}
{"smiles": "CC(C)CNC(=S)NC(=O)c1ccc(Cl)cc1", "activity change, negative = inhibition": "-5.21%"}
{"smiles": "O=C(CN1C(=O)COc2ccccc21)Nc1ccc(F)cc1", "activity change, negative = inhibition": "-7.46%"}
{"smiles": "CC(C)Cn1c(N)c(C(=O)NCc2cccs2)c2nc3ccccc3nc21", "activity change, negative = inhibition": "-45.5% (active)"}
{"smiles": "COc1ccc(N=C(C)c2sc3ccccc3c2O)cc1", "activity change, negative = inhibition": "-5.39%"}
{"smiles": "COc1cnc(SCc2ccc(Cl)c(Cl)c2)nc1Cl", "activity change, negative = inhibition": "1.35%"}
{"smiles": "COc1ccc(CC(=O)N/N=C/c2cc([N+](=O)[O-])cc(Br)c2O)cc1", "activity change, negative = inhibition": "8.72%"}
{"smiles": "CCN(CC)c1ccc2cc(C(N)=O)/c(=N\\NC(=O)c3ccncc3)oc2c1", "activity change, negative = inhibition": "-7.4%"}
{"smiles": "CCOc1ccc(N(C)Cc2cc(=O)oc3ccc(OC)cc23)cc1", "activity change, negative = inhibition": "-3.63%"}
{"smiles": "Cc1ccc(C(=O)N2CCCCCC2)cc1Br", "activity change, negative = inhibition": "0.385%"}
{"smiles": "Cc1ccc(C23CC4CC(CC(C(=O)NCC(=O)O)(C4)C2)C3)cc1", "activity change, negative = inhibition": "6.61%"}
{"smiles": "Cc1c(S(=O)(=O)O)oc2c1C(=O)C(=O)c1c-2ccc2c1CCCC2(C)C", "activity change, negative = inhibition": "-38.9% (active)"}
{"smiles": "COc1cccc(OCc2cc(C(=O)N3CCN(C(=O)c4ccco4)CC3)no2)c1", "activity change, negative = inhibition": "-0.102%"}
{"smiles": "CCOC(=O)C1CCCN(S(=O)(=O)c2ccc(-n3cnnn3)c(C)c2)C1", "note": "(configuration not stated)", "activity change, negative = inhibition": "2.06%"}
{"smiles": "O=c1ccc2cc(S(=O)(=O)Nc3ccccc3F)ccc2o1", "activity change, negative = inhibition": "2.93%"}
{"smiles": "COc1ccc(C(=O)N2CCC3(CC2)CCN(c2ccccn2)CC3)cc1", "activity change, negative = inhibition": "-4.93%"}
{"smiles": "COc1ccc2[nH]cc(CCNc3ncnc4ccc(-c5ccccc5CN(C)C)cc34)c2c1", "activity change, negative = inhibition": "-1.31%"}
{"smiles": "C=CCc1ccccc1OCC(=O)N/N=C/c1ccccc1OCC", "activity change, negative = inhibition": "-30.1% (active)"}
{"smiles": "Cc1cc(C)c(C2C3=C(Nc4c2c(C)nn4-c2ccccn2)c2ccccc2C3=O)c(C)c1", "note": "(configuration not stated)", "activity change, negative = inhibition": "-0.679%"}
{"smiles": "CN(C)c1ccc(S(=O)(=O)NCC(=O)NCC2CCCCC2)cc1[N+](=O)[O-]", "activity change, negative = inhibition": "-0.658%"}
{"smiles": "COc1ccc(-c2nc3c(c4c2C[C@H](c2ccccc2)OC4)CN(C(=O)c2ccco2)CC3)c(C)c1", "activity change, negative = inhibition": "-0.274%"}
{"smiles": "CC(C(=O)NCCc1ccc(S(N)(=O)=O)cc1)N1C(=O)CC(C)(C)Sc2ccccc21", "note": "(configuration not stated)", "activity change, negative = inhibition": "5.69%"}
{"smiles": "CN(C)C(=O)CSc1n[nH]c(-c2ccco2)n1", "activity change, negative = inhibition": "-32.9% (active)"}
{"smiles": "C[C@H]1Cc2c(-c3ccccc3)nc3c(c2CO1)CN(S(=O)(=O)c1ccc(Cl)c2nonc12)CC3", "activity change, negative = inhibition": "2.12%"}
{"smiles": "Cc1nc(Nc2ccccc2F)c2nnn(Cc3ccccc3Cl)c2n1", "activity change, negative = inhibition": "1.81%"}
{"smiles": "CCOc1ccc(NC(=O)CCC(=O)N/N=C/c2ccc([N+](=O)[O-])s2)cc1", "activity change, negative = inhibition": "0.71%"}
